In the library only some 3.3% were active in any assay of this set; here they are far more common.
HGIII-sPLA2 inh = human group III sPLA2 inhibitors, primary screen, biochemical, QFRET, BODIPY PC-A2 liposome substrate | Group 3 secretory phospholipase A2 (Homo sapiens), Q9NZ20 | QFRET BODIPY PC-A2 liposome hydrolysis, fluorescence | inhibition, % at 12.2 µM | 370,000 compounds, 0.56% hits | AID 743126, 2013;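 active = inhibition above mean plus 3 SD of compounds lying within the high and low control bounds, cut at about 19% in these data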;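 note: 0% = median of test compound wells and 100% = no enzyme DMSO wells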
UBC13 inh = UBC13 polyubiquitin chain formation inhibitors, primary screen, biochemical, TR-FRET, uHTS. Ubiquitin-conjugating enzyme E2 N (Homo sapiens), P61088. inhibition, % at 20 µM. 330,000 compounds, 0.47% hits; in the data active = inhibition above about 45%, passing the limit was not always enough
Target sequence (P61088 whole entry, looked up): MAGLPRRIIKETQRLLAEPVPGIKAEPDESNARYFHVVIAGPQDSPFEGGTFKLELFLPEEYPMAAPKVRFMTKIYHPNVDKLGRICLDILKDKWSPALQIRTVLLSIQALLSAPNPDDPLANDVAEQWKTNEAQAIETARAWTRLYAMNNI
NR3A LBD binder = binders of NR3A ligand-binding domain, primary screen, biophysical, differential scanning fluorimetry, uHTS. NR3A LBD differential scanning fluorimetry, Tm shift; 0% = protein alone, 100% = glycine-bound protein. Tm shift relative to glycine control, % at 25 µM. 340,000 compounds, 2.5% hits. AID 1259313, 2017;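 active = melting temperature shift of at least 10% of the positive control shift, at one fixed dose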
SUMO HTRF inh = inhibitors of in vitro SUMOylation cascade, primary screen, biochemical, HTRF, uHTS. 290,000 compounds, 0.36% hits. HTRF SUMOylation assay, SAE1/SAE2 + UBC9. inhibition, % at 35 µM. SUMO-conjugating enzyme UBC9 (Homo sapiens), P63279; in the data active = inhibition above about 50%, passing the limit was not always enough
Target sequence (P63279 whole entry, looked up): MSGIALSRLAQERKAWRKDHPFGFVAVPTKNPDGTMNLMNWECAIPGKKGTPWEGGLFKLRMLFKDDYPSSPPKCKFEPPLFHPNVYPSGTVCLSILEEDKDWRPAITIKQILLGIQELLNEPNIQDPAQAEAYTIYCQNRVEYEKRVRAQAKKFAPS
* = called active by the depositor.

How did O=S(=O)(Nc1nc2ccccc2nc1Nc1ccc(N2CCOCC2)cc1)c1cc(Cl)ccc1Cl do in these assays?
HGIII-sPLA2 inh: -0.7; UBC13 inh: -27.2; NR3A LBD binder: 19.9*; SUMO HTRF inh: 27.9

How did COc1ccc(-c2cnnc(N/N=C/c3ccc(-c4ccc([N+](=O)[O-])cc4)o3)n2)cc1 do in these assays?
HGIII-sPLA2 inh: -1.0; NR3A LBD binder: 19.1*; SUMO HTRF inh: 9.2

How did COc1cccc(-c2c(C(=O)N/N=C/c3ccc(C)s3)nnn2-c2nonc2N)c1 do in these assays?
HGIII-sPLA2 inh: -16.6; UBC13 inh: 2.4; NR3A LBD binder: 12.5*; SUMO HTRF inh: 19.5

What do the screens show for `O=C(N/N=C/c1cccc([N+](=O)[O-])c1)c1ccc(COc2ccccc2-c2ccccc2)cc1`?
HGIII-sPLA2 inh: 3.9; UBC13 inh: -5.6; NR3A LBD binder: 16.1*; SUMO HTRF inh: -14.4

What do the screens show for `C#CCOCCOCCOCCNc1nc(N2CCN(C(=O)CCCCCCCCCCNC(=O)[C@H]([C@@H](C)CC)n3cc(CCCCN=C(N)N)nn3)CC2)nc(N2CCN(C(=O)CCCCCCCCCCNC(=O)[C@H](CCCN=C(N)N)n3cc(C[C@@H](C)CC)nn3)CC2)n1`?
UBC13 inh: 128.9*

What do the screens show for `O=C(NC1CCCc2c1cnn2-c1ccc(F)cc1F)c1cccs1` (configuration not stated)?
HGIII-sPLA2 inh: 0.1

Results for O=C(Nc1ccc(-c2csc(Nc3ccc(Cl)cc3)n2)cc1)c1cc([N+](=O)[O-])cc(C(F)(F)F)c1 ?
HGIII-sPLA2 inh: 0.6; UBC13 inh: -64.7; NR3A LBD binder: 20.0*; SUMO HTRF inh: -18.1

Results for C[C@@H]1COc2cccc(N3CCSCC3)c2S(=O)(=O)N1C ?
HGIII-sPLA2 inh: 1.8

What do the screens show for `CCCCCn1nnnc1C1(C)CCCC(=O)N1Cc1ccco1` (configuration not stated)?
HGIII-sPLA2 inh: 2.7

Results for COC(=O)c1ccc(C(=O)OC)c(NC(=S)N2CCCC2)c1 ?
HGIII-sPLA2 inh: 13.6; UBC13 inh: -7.1; NR3A LBD binder: 0.0; SUMO HTRF inh: 6.6

What do the screens show for `O=C(NCc1ccc(C(=O)N2CCCN(Cc3ccccc3)CC2)cc1)c1cccc(Br)c1`?
HGIII-sPLA2 inh: -12.5

Results for O=S(=O)(Nc1ccc(O)c(Sc2nc3ccccc3s2)c1)c1ccc(Cl)cc1 ?
HGIII-sPLA2 inh: -41.2; UBC13 inh: -2.2; NR3A LBD binder: 16.0*; SUMO HTRF inh: 12.3

What do the screens show for `O=C(c1cccs1)N1N=C(c2ccccc2)CC1c1ccccc1O` (configuration not stated)?
HGIII-sPLA2 inh: -40.3; UBC13 inh: 0.0; NR3A LBD binder: -16.1; SUMO HTRF inh: 65.9*

What do the screens show for `Nc1nc(N)c2cc(Sc3ccc(Cl)cc3)ccc2n1`?
HGIII-sPLA2 inh: -3.8

What do the screens show for `O=C(Nc1ccc(Cl)cc1)Nc1ccccc1C(=O)O`?
HGIII-sPLA2 inh: -14.2; UBC13 inh: 6.2; NR3A LBD binder: 2.2; SUMO HTRF inh: 16.6

How did O=C(NC1CCCC1)C1(C(=O)C2CC2)CC(c2ccccn2)=NO1 (configuration not stated) do in these assays?
HGIII-sPLA2 inh: 1.1

Results for COC1=C[C@H](C(=O)NCc2ccc(Br)cc2)[C@H](C)[C@@H](c2ccccc2)CC1=O ?
HGIII-sPLA2 inh: -16.4

Results for COC(=O)CN1C(=S)N(c2ccc(Cl)cc2)C(=O)C1CC(=O)Nc1ccc(F)cc1 (configuration not stated) ?
HGIII-sPLA2 inh: -35.5; UBC13 inh: 10.3; NR3A LBD binder: 27.4*; SUMO HTRF inh: -22.8

Results for O=C(Nc1ccc(Nc2ccccc2)cc1)c1cccc(F)c1 ?
HGIII-sPLA2 inh: 2.0; UBC13 inh: -16.7; NR3A LBD binder: 29.4*; SUMO HTRF inh: -23.1

What do the screens show for `Clc1ccc2c(SCC3CO3)c3ccccc3nc2c1` (configuration not stated)?
HGIII-sPLA2 inh: -4.6; NR3A LBD binder: 12.6*

What do the screens show for `CCOc1ccccc1NC(=O)C(OC(=O)c1ccccc1NS(=O)(=O)c1cccs1)c1ccccc1` (configuration not stated)?
HGIII-sPLA2 inh: -26.9; UBC13 inh: -5.0; NR3A LBD binder: 0.3; SUMO HTRF inh: 3.9

What do the screens show for `O=C(COC(=O)CCC1CCCC1)Nc1nc2c(F)c(F)c(F)cc2s1`?
HGIII-sPLA2 inh: -4.3; UBC13 inh: 8.0; NR3A LBD binder: 21.9*; SUMO HTRF inh: 39.2

Screening data deposited in PubChem BioAssay by several laboratories.
